Counter-ions that a name gives are not always drawn.
test system: DU145; assay: Euclidean distance of Cell Painting phenotypic profile (signed KS, 77 features) to DMSO centroid (dimensionless distance); 5 or 10 uM (library dependent); higher = stronger phenotypic change vs DMSO (phenoactivity); conditions: 48 h
In short: (§1)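 Five cancer lines and a healthy fibroblast line received library compounds at 10 or 5 uM (library-dependent, 0.1% DMSO final) for 48 h. Stained cells were imaged confocally at 20X (9 fields/well). Harmony extracted 77 features, each scored as a signed Kolmogorov-Smirnov statistic against same-plate vehicle wells. Profiles were plate-position corrected, correlation-weighted and replicate-averaged at the top dose. Phenoactivity is the Euclidean distance from each profile to the median vehicle profile.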

Structure (SMILES) | Euclidean distance
CC[C@H](C)[C@H](NC(=O)[C@H]([C@@H](C)CC)N(C)C(C)=O)C(=O)N[C@H](C(=O)N[C@@H](CC(C)C)C(=O)[C@@]1(C)CO1)[C@@H](C)O [Epoxomycin] | 2.62
Oc1c(Cl)cc(Cl)c(Cl)c1Cc1c(O)c(Cl)cc(Cl)c1Cl [Hexachlorophene] | 1.19
C[C@H](CCC(=O)O)[C@H]1CC[C@H]2[C@@H]3CC[C@@H]4C[C@H](O)CC[C@]4(C)[C@H]3C[C@H](O)[C@]12C [Deoxycholic acid] | 0.997
CC(=O)O[C@H]1C(=O)[C@@]2(C)[C@H]([C@H](OC(=O)c3ccccc3)[C@]3(O)C[C@H](OC(=O)[C@H](O)[C@@H](NC(=O)c4ccccc4)c4ccccc4)C(C)=C1C3(C)C)[C@]1(OC(C)=O)CO[C@@H]1C[C@@H]2O [Paclitaxel] | 4.23
Cc1ccccc1OCC(O)CO (centres undefined) [Mephenesin] | 0.895

test system: FB; assay: as above; conditions: 48 h
In short: as §1

Structure (SMILES) | Euclidean distance
O=C(O)COc1nn(Cc2ccccc2)c2ccccc12 [Bendazac] | 1.39
COc1ccc(Cl)cc1NC(=O)Nc1cc(C)nc2ccccc12 | 1.02
C#C[C@]1(OC(C)=O)CC[C@H]2[C@@H]3CCC4=C[C@@H](OC(C)=O)CC[C@@H]4[C@H]3CC[C@@]21C [Ethynodiol diacetate] | 1.29
CN[C@H]1C(=O)N[C@@H]2Cc3ccc(cc3)Oc3cc4cc(c3O[C@@H]3O[C@H](C(=O)O)[C@@H](O)[C@H](O)[C@H]3NC(=O)CCCCCCCCC(C)C)Oc3ccc(cc3Cl)[C@@H](O)[C@@H]3NC(=O)[C@H](NC(=O)[C@@H]4NC(=O)[C@@H](NC2=O)c2cc(cc(O)c2Cl)Oc2cc1ccc2O)c1ccc(O)c(c1)-c1c(O[C@H]2O[C@H](CO)[C@@H](O)[C@H](O)[C@@H]2O)cc(O)cc1[C@@H](C(=O)NCCCN(C)C)NC3=O [Dalbavancin] | 0.48
Cc1nccn1CC1CCc2c(c3ccccc3n2C)C1=O (centres undefined) [Ondansetron Hydrochloride Dihydrate] | 1.01
CCC(=O)O[C@]1(C(=O)CCl)[C@@H](C)C[C@H]2[C@@H]3CCC4=CC(=O)C=C[C@]4(C)[C@@]3(F)[C@@H](O)C[C@@]21C [Clobetasol propionate] | 2.08
CNC[C@H](O)c1ccc(O)c(O)c1 [Epinephrine HCl] | 0.733
CCOC(=O)C1=C(COCCN)NC(C)=C(C(=O)OC)C1c1ccccc1Cl (centres undefined) [Amlodipine] | 1.06
Cc1c(O)cccc1C(=O)N[C@@H](CSc1ccccc1)[C@H](O)CN1C[C@H]2CCCC[C@H]2C[C@H]1C(=O)NC(C)(C)C [Nelfinavir Mesylate] | 1.59
Cc1nnc(SCC2=C(C(=O)O)N3C(=O)[C@@H](NC(=O)Cn4cc(Cl)c(=O)c(Cl)c4)[C@H]3SC2)s1 [Cefazedone] | 1.16
Cc1ccc([C@@H]2O[C@H](CO)[C@@H](O)[C@H](O)[C@H]2O)cc1Cc1ccc(-c2ccc(F)cc2)s1 [Canagliflozin hemihydrate] | 1.44
C/C(=N\NC(=S)N1CCC1)c1ccccn1 | 3.45
C[n+]1c2ccccc2nc2ccccc21 [Phenazine methosulfate] | 4.99
COC(=O)C1=C(C)NC(C)=C(C(=O)OC2CCCN(Cc3ccccc3)C2)C1c1cccc([N+](=O)[O-])c1 (centres undefined) [Benidipine HCl] | 0.926
Nc1nccc(Oc2ccc(NC(=O)c3c[nH]cc(-c4ccc(F)cc4)c3=O)cc2F)c1Cl | 1.94
CC(C)N(CCC(=O)c1ccc2ccccc2c1)Cc1ccccc1 | 1.33
O=C1c2c(O)ccc(O)c2C(=O)c2c(NCCNCCO)ccc(NCCNCCO)c21 [Mitoxantrone 2HCl] | 7.28
NCCc1c[nH]cn1 [Histamine Phosphate] | 1.25
C=C1CC[C@H]2C(=C)CC[C@H]3C(=C)C(=O)O[C@@H]3[C@@H]12 [Dehydrocostus Lactone] | 3.32
CCCC(=O)OCOC(=O)C1=C(C)NC(C)=C(C(=O)OC)C1c1cccc(Cl)c1Cl (centres undefined) [Clevidipine Butyrate] | 0.951

Structure (SMILES) | Euclidean distance
CN1CCN(C2=Nc3cc(Cl)ccc3Nc3ccccc32)CC1 [Clozapine] | 0.901
COCC(=O)Nc1c(I)c(C(=O)NCC(O)CO)c(I)c(C(=O)N(C)CC(O)CO)c1I (centres undefined) [Iopromide] | 1.04
CNCCC=C1c2ccccc2CCc2ccccc21 [Nortriptyline hydrochloride] | 1.82
CC[C@@H](CO)NCCN[C@@H](CC)CO [Ethambutol 2HCl] | 0.73
CC#CCn1c(N2CCC[C@@H](N)C2)nc2c1c(=O)n(Cc1nc(C)c3ccccc3n1)c(=O)n2C [Linagliptin] | 1.4
CONC(=O)Nc1ccc(-c2sc3c(c2CN(C)C)c(=O)n(-c2ccc(OC)nn2)c(=O)n3Cc2c(F)cccc2F)cc1 [Relugolix] | 1.4
Cc1ccc(/C(=C\CN2CCCC2)c2ccccn2)cc1 [Triprolidine Hydrochloride] | 1.16
NCCCC[C@H](NC(=O)[C@@H](NC(=O)[C@H](Cc1c[nH]c2ccccc12)NC(=O)[C@H](CCCCN)NC(=O)[C@H](CCCCN)NC(=O)[C@H](Cc1c[nH]c2ccccc12)NC(=O)[C@H](Cc1c[nH]c2ccccc12)NC(=O)[C@H](CCCCN)NC(=O)[C@@H](N)CCCCN)C(c1ccccc1)c1ccccc1)C(N)=O | 1.8
Nc1nccc2c1ncn2C1C=C(CO)C(O)C1O (centres undefined) [3-Deazaneplanocin A (DZNeP)] | 2.71
Clc1ccc(Nc2nnc(Cc3ccncc3)c3ccccc23)cc1 [Vatalanib (PTK787) 2HCl] | 1.53
O=c1cc(-c2ccccc2)oc2cc(O)c(O)c(O)c12 [Baicalein] | 2.7
C/C=C1/[C@H](O[C@@H]2O[C@H](CO)[C@@H](O)[C@H](O)[C@H]2O)OC=C(C(=O)OC)[C@H]1CC(=O)OCCc1ccc(O)c(O)c1 [Oleuropein] | 0.971
C[C@@H]1O[C@@H](Oc2c(-c3ccc(O)c(O)c3)oc3cc(O)cc(O)c3c2=O)[C@H](O)[C@H](O)[C@H]1O [Quercitrin] | 1.09
C=C(CC)C(=O)c1ccc(OCC(=O)O)c(Cl)c1Cl [Ethacrynic Acid] | 1.17
CC[C@H](C)[C@H](NC(=O)[C@H]([C@@H](C)CC)N(C)C(C)=O)C(=O)N[C@H](C(=O)N[C@@H](CC(C)C)C(=O)[C@@]1(C)CO1)[C@@H](C)O [Epoxomycin] | 2.62
Oc1c(Cl)cc(Cl)c(Cl)c1Cc1c(O)c(Cl)cc(Cl)c1Cl [Hexachlorophene] | 3.31
C[C@H](CCC(=O)O)[C@H]1CC[C@H]2[C@@H]3CC[C@@H]4C[C@H](O)CC[C@]4(C)[C@H]3C[C@H](O)[C@]12C [Deoxycholic acid] | 0.74
CC(=O)O[C@H]1C(=O)[C@@]2(C)[C@H]([C@H](OC(=O)c3ccccc3)[C@]3(O)C[C@H](OC(=O)[C@H](O)[C@@H](NC(=O)c4ccccc4)c4ccccc4)C(C)=C1C3(C)C)[C@]1(OC(C)=O)CO[C@@H]1C[C@@H]2O [Paclitaxel] | 2.69
Cc1ccccc1OCC(O)CO (centres undefined) [Mephenesin] | 1.13
